Results reported in the OligoGym collection.

These sequences were tested against FRMD4B (assay: pooled miR-30 sensor sort-seq; sequence = guide strand). Settings: shRNA.

Compared with TTGTCATCTAATTTGAACGCAG, TTGAAACTGAAATCCTTCGTGG is higher in sensor-assay potency score (higher = more potent): -0.725 for the first, 0.853 for the second.

Compared with TTACTTGCCATGATGAACTGAC, TATTAGAAAATTACTCTCCAGT is lower in sensor-assay potency score (higher = more potent): 0.412 for the first, 0.00309 for the second.

TTGCTCTTCACTAACTTCTGAG gave a sensor-assay potency score (higher = more potent) of -0.0574.

What follows are sequences tested against FRRS1 in the same assay as above. Settings: shRNA.

Compared with TTTTATACTTCTCAACAACTGT, TAAGGCACCATGAACCTTCAGA is higher in sensor-assay potency score (higher = more potent): -0.421 for the first, -0.182 for the second.

Compared with TGACAAAGTAACTTCAATCTGA, TATGCTAACAGTAGTCATCCAT is lower in sensor-assay potency score (higher = more potent): 0.192 for the first, 0.0935 for the second.

Going from TTATTCTAGCAGCTGTTCCCAT to TTCTTCTGAAAGAACACTGCAT, the sensor-assay potency score (higher = more potent) rises from -0.391 to 0.427.

Compared with TAAATTGCCAACACTGCCTTTT, TAACTTCAATCTGATCTCCTGG is higher in sensor-assay potency score (higher = more potent): -0.275 for the first, 0.0664 for the second.

First: AAGAACACTGCATAACACCGTC
Second: TAACAGTAGTCATCCATGCCAC
The sensor-assay potency score (higher = more potent) of the first is higher: -0.249 for the first, -0.274 for the second.

Going from TTCAACTCCAGAACAACCTCAG to ATAAGCATCATCATCACCCATC, the sensor-assay potency score (higher = more potent) falls from 0.767 to -0.528.
